From PubChem BioAssay (NCATS)
Where “and” joins values, the source holds several entries; their conditions need not be identical. Identical values can stand only once. Results filed as inconclusive are left out. Calls of active or inactive are those of the source. Calls follow the shape of the dose curve; as a rule, active = well fitted inhibition curve with a large enough effect; inconclusive = small, poorly fitted or top-dose-only effect; inactive = no such curve, though single readings can be large or run the other way.

Each compound was assayed against Tyrosine-protein kinase Yes (Homo sapiens) (UniProt P07947) (assay: qHTS for small molecule inhibitors of Yes1 kinase: Primary Screen (AID 686947; also: nearly all actives have a fitted effect of over 60% in size;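 as to activity change, negative = inhibition: plate controls were DMSO with enzyme for no effect and no-enzyme DMSO wells for full effect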)). Conditions: Yes1 kinase biochemical qHTS inhibition; series mostly up to 76.9 µM; activity change, negative = inhibition: at the top concentration.
In short: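 ADP-Glo luminescence reports ADP formed by 4 nM Yes1 phosphorylating poly(E4Y) (0.3 mg/mL) with 0.1 mM ATP for 60 min at room temperature, following 20 min compound preincubation; normalised between DMSO wells with and without enzyme.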
Potency is read from the fitted curve at half-maximal effect.

Sequence of Tyrosine-protein kinase Yes (Homo sapiens) (P07947 whole entry, looked up): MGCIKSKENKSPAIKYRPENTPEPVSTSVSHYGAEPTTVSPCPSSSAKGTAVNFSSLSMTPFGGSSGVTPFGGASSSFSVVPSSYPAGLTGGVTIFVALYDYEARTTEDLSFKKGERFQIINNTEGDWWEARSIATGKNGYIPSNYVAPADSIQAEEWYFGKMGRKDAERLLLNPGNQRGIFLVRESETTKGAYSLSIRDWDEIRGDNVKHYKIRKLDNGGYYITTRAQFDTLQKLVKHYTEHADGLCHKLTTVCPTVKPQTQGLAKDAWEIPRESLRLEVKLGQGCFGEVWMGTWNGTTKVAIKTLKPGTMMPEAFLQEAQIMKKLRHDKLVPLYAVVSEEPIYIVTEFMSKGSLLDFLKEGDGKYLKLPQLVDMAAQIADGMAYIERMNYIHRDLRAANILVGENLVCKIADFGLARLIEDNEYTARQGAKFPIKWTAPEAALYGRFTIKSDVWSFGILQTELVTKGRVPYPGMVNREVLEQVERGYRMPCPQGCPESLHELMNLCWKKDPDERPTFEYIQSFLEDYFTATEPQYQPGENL

Question: Which Potency does the source give for `Clc1ccc2ncc(-c3cccc(NC4CNC4)n3)n2c1` here?
Answer: Its Potency is 274 nM (active).

Question: With `CN(C)CCCN=c1c2ccccc2n(C)c2[nH]c(=O)n(C)c(=O)c12` as the compound, how does the “activity change, negative = inhibition” value read?
Answer: The value was 3.71% (inactive).

Question: For `Cc1cnc(-c2cnc(NCCNc3ccc(C#N)cn3)nc2-c2ccc(Cl)cc2Cl)[nH]1`, which “activity change, negative = inhibition” value is on record?
Answer: The value was 78.3% (inactive).

Question: `CC(=O)Nc1sc2c(c1-c1nc3ccccc3s1)CNC2` was tested. Which “activity change, negative = inhibition” value did it give?
Answer: The value was 11.9% (inactive).

Question: For `Cc1cc(Nc2cc(NC(=O)c3c(Cl)cccc3Cl)ccn2)nc(N)n1`, which Potency is on record?
Answer: The Potency was 194 nM (active).

Question: For `C=CC(=O)Nc1cc2c(Nc3ccc(F)c(Cl)c3)ncnc2cc1C#CC(C)(C)N1CCN(C)CC1`, which Potency is on record?
Answer: Its Potency is 97.2 nM (active).

Question: Which Potency does the source give for `C#Cc1cccc(Nc2ncnc3cc(OC)c(OCCCCCCC(=O)NO)cc23)c1` here?
Answer: The Potency was 1730 nM (active).

Question: For `COCCn1c2c([n+](Cc3cnccn3)c1C)C(=O)c1ccccc1C2=O`, which “activity change, negative = inhibition” value is on record?
Answer: The value was -13.1% (inactive).

Question: Which “activity change, negative = inhibition” value does the source give for `O=C(O)c1ccc2cc(-c3ccc(O)c(C45CC6CC(CC(C6)C4)C5)c3)ccc2c1` here?
Answer: Its value is -4.97% (inactive).

Question: How did the Potency turn out when `CCN(CC)CCCCNc1ncc2cc(-c3cc(OC)cc(OC)c3)c(NC(=O)NC(C)(C)C)nc2n1` was run?
Answer: Its Potency is 9720 nM (active).

Question: Which “activity change, negative = inhibition” value does the source give for `CCCCCN(CCC12CC3CC(CC(C3)C1)C2)C(=O)NCCCc1ccncc1` here?
Answer: The value was -1.21% (inactive).

Question: `Fc1cc(-c2cccc3ncc(-c4cnn(C5CCNCC5)c4)nc23)cc(F)c1CN1CCOCC1` was tested. Which Potency did it give?
Answer: The Potency was 308 nM (active).

Question: `COc1cccc2nc(-c3cccs3)nc(NN3C(=O)C=C(C)C3=O)c12` was tested. Which “activity change, negative = inhibition” value did it give?
Answer: Its value is -15.3% (inactive).

Question: Which Potency does the source give for `CC(NCc1ccc2c(c1)nc(NC(=O)c1ccc(-c3cn[nH]c3)s1)n2CC(C)(C)O)C(C)(C)C` (stereo not given) here?
Answer: Its Potency is 5.5 nM (active) and 0.2 nM (active).

Question: With `Cc1cnc(Nc2ccc(F)cc2Cl)nc1-c1c[nH]c(C(=O)N[C@H](CO)c2cccc(Cl)c2)c1` as the compound, how does the “activity change, negative = inhibition” value read?
Answer: Its value is -0.329% (inactive).

Question: With `Nc1cc(C(F)(F)F)c(-c2cc(N3CCOCC3)nc(N3CCOCC3)n2)cn1` as the compound, how does the “activity change, negative = inhibition” value read?
Answer: The value was -21.5% (inactive).

Question: Which Potency does the source give for `C=CCn1c(=O)c2cnc(Nc3ccc(N4CCN(C)CC4)cc3)nc2n1-c1cccc(C(C)(C)O)n1` here?
Answer: Its Potency is 43.4 nM (active).

Question: With `O=C(NCCS(=O)(=O)c1ccc(C(F)(F)F)cn1)c1ccc(Cl)cc1` as the compound, how does the “activity change, negative = inhibition” value read?
Answer: The value was 7.72% (inactive).

Question: How did the “activity change, negative = inhibition” value turn out when `c1ccc2c(CCNc3ccc(Nc4ccncc4)cc3)c[nH]c2c1` was run?
Answer: Its value is -7.69% (inactive).

Question: How did the “activity change, negative = inhibition” value turn out when `CC(C)(C)c1cc(C(C)(C)C)c(NC(=O)c2c[nH]c3ccccc3c2=O)cc1O` was run?
Answer: Its value is -6.21% (inactive).

Question: Which Potency does the source give for `CC1(O)CC(c2nc(-c3ccc4ccc(-c5ccccc5)nc4c3)c3c(N)nccn23)C1` (stereo not given) here?
Answer: The Potency was 1730 nM (active).

Question: Which “activity change, negative = inhibition” value does the source give for `COc1cc(C(C)C)c2c(c1)S(=O)(=O)N(COc1cc(=O)n3cccc(OCCN4CCCCC4)c3n1)C2=O` here?
Answer: Its value is -3.66% (inactive).

Question: How did the “activity change, negative = inhibition” value turn out when `CCCCc1nc2cc(C=CC(=O)NO)ccc2n1CCN(CC)CC` was run?
Answer: The value was -7.2% (inactive).

Question: How did the Potency turn out when `Nc1ccc(C(=O)c2cc3c(ccc4ccccc43)[nH]2)cc1` was run?
Answer: The Potency was 30700 nM (active).

Question: For `COc1cc2ncnc(Nc3ccc(F)c(Cl)c3)c2cc1NC(=O)C=CCN1CCCCC1`, which Potency is on record?
Answer: The Potency was 194 nM (active).

Question: With `N#Cc1c(O)c2c(-c3ccc(-c4ccccc4O)cc3)csc2[nH]c1=O` as the compound, how does the “activity change, negative = inhibition” value read?
Answer: Its value is -8.61% (inactive).

Question: For `NC(=O)c1c(OCc2c(F)cc(Br)cc2F)nsc1NC(=O)NCCCCN1CCCC1`, which Potency is on record?
Answer: Its Potency is 1.9 nM (active).

Question: How did the “activity change, negative = inhibition” value turn out when `Cn1c2cc(S(C)=O)sc2c2cnn(Cc3cccc(N)c3)c(=O)c21` (stereo not given) was run?
Answer: The value was 11.4% (inactive).

Question: Which “activity change, negative = inhibition” value does the source give for `CCCCN1CCC(CNC(=O)c2c3n(c4ccccc24)CCCO3)CC1` here?
Answer: Its value is 12.4% (inactive).

Question: With `O=c1[nH]nc(Sc2ncc([N+](=O)[O-])s2)n1-c1ccc2c(c1)OCCO2` as the compound, how does the “activity change, negative = inhibition” value read?
Answer: Its value is -9.72% (inactive).

Question: `CC(C)CC(=O)Nc1n[nH]c2c1CN(C(=O)C1CCN(C)CC1)C2(C)C` was tested. Which Potency did it give?
Answer: Its Potency is 12200 nM (active).

Question: For `C=CC(=O)Nc1cccc(Oc2nc(Nc3ccc(N4CCN(C)CC4)cc3OC)ncc2Cl)c1`, which Potency is on record?
Answer: Its Potency is 4870 nM (active).

Question: For `Cn1c(=O)n(-c2ccc(C(C)(C)C#N)cc2)c2c3cc(-c4cnc5ccccc5c4)ccc3ncc21`, which “activity change, negative = inhibition” value is on record?
Answer: The value was -24.9% (inactive).

Question: With `CC(C)(C)c1cc(NC(=O)Nc2ccc(-c3cn4c(n3)sc3cc(OCCN5CCOCC5)ccc34)cc2)no1` as the compound, how does the “activity change, negative = inhibition” value read?
Answer: Its value is -21.8% (inactive).

Question: `CC(C)(C)OC(=O)Nc1ccc(-c2cc(C(=O)NCCCCCCC(=O)NO)no2)cc1` was tested. Which “activity change, negative = inhibition” value did it give?
Answer: Its value is 5.27% (inactive).
